A selection: hits, their analogues and other compounds. The true share with any hit is near 1.8%.
BaF3 tox: reduces parental Ba/F3 cell viability, JAK2V617F counter-screen; CellTiter-Glo ATP luminescence; inhibition, % at 5.6 µM; hit rate 1.1% among 220,000; AID 1486;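 active means inhibition above a per-campaign cutoff, the mean inhibition of all tested compounds plus 3 SD, cut at about 27% in these data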;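 further: 0% = DMSO wells and 100% = JAK Inhibitor I control wells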
APP 5UTR inh: APP translation inhibition; SH-SY5Y APP 5'UTR-luciferase reporter, luminescence; inhibition, % at 2 µM; hit rate 0.82% among 190,000; AID 1285;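 active means inhibition above a set limit, derived from the sample mean plus 3 SD, cut at about 45% in these data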
IEC-6 cytotox: IEC-6 cytotoxicity, counter-screen for KLF5 inhibitors; hit rate 0.78% among 290,000; AID 1825; inhibition, % at 5 µM; luminescence viability; in the data active means inhibition above about 22%;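 further: 0% = plate median of test compound wells and 100% = cytotoxic reference compound wells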
Ba/F3 V617F tox: reduce viability of Ba/F3 cells dependent on JAK2V617F; Ba/F3 EpoR-JAK2V617F viability, ATP luminescence; hit rate 1.1% among 220,000; inhibition, % at 5.6 µM; AID 1446;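 active means inhibition above the campaign mean plus 3 SD over all tested compounds, cut at about 24% in these data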;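 further: cytokine-independent growth of Ba/F3 cells driven by EpoR plus mutant JAK2; 0% = DMSO-treated cells and 100% = JAK inhibitor I control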
KLF5 inh: inhibitors of KLF5 expression; AID 1700; inhibition, % at 5 µM; DLD-1 KLF5 promoter-luciferase reporter, luminescence; hit rate 0.23% among 290,000;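 active means inhibition above a per-plate limit of that plate's mean compound inhibition plus 3 SD, cut at about 60% in these data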;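 further: 0% = DMSO wells and 100% = LY294002 at 200 µM; higher means less KLF5 promoter-driven luciferase light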
* hit, by the source's call; · = no result given.

SMILES | BaF3 tox | APP 5UTR inh | IEC-6 cytotox | Ba/F3 V617F tox | KLF5 inh
CCOC(=O)c1ccc(N2C(=O)CC(N3CCC(Nc4ccc(F)cc4)CC3)C2=O)cc1 (stereo unspecified) | 49* | 17 | 3 | 4 | 16
O=C1CS/C(=N\c2ccccn2)N1C1CCCCC1 | 96* | 1 | 1 | -2 | 2
CC(=O)c1ccc(NC(=S)Nc2cccc(Cl)c2C)cc1 | 3 | 9 | 1 | -1 | -5
COc1ccc(-n2c(-c3ccc(Br)cc3)c[n+]3c2SC(C)C3)cc1 (stereo unspecified) | 67* | -37 | 5 | 76* | -25
CS(=O)c1nc(-c2ccc(Br)cc2)cc(-c2ccccc2)c1C#N (stereo unspecified) | -4 | 94* | 3 | 5 | -6
O=C(N/N=C/c1ccc2c(c1)OCO2)c1cc(-c2ccccc2Cl)nc2ccccc12 | 6 | 5 | 5 | 3 | -11
CC(C)CCOC(=O)C[N+](C)(C)CCOC1CC2CCC1(C)C2(C)C (stereo unspecified) | 76* | 12 | 2 | 90* | -26
Cc1ccc2[nH]c3c(N4CCN(Cc5ccccc5)CC4)ncnc3c2c1 | 25 | -9 | 4 | 1 | -16
N#CC(Sc1ccccn1)c1ccc(Cl)cc1 (stereo unspecified) | 53* | 12 | 2 | 26* | -18
CCOC(=O)C1C(c2cccc([N+](=O)[O-])c2)C2C(=O)NN=C2CC1(C)O (stereo unspecified) | 6 | 10 | -6 | 1 | -29
CSCCC(NC(=O)c1ccccc1Cl)C(=O)N1CCN(C(c2ccccc2)c2ccccc2)CC1 (stereo unspecified) | · | · | -14 | · | 10
Oc1ccc(CN2CCCCC2)c2cccnc12 | 62* | 88* | 2 | 86* | 14
COc1ccc(C(=O)C(CN2CCOCC2)c2ccccc2)cc1F (stereo unspecified) | 49* | 62* | 6 | 93* | 26
CCn1c(=O)n(CC)c2cc(N3CCCC3)c(NC(=O)c3cccc(Cl)c3)cc21 | · | · | 2 | · | -2
CC1(C)CC(=O)C=C(NCC(O)c2ccccc2)C1 (stereo unspecified) | · | · | -3 | · | -18
Cc1ccc(CCNC(=O)C2CCC(=O)N2Cc2ccc(F)cc2)cc1 (stereo unspecified) | · | · | -5 | · | 5
O=C1C[C@H]2[C@H](CO)[C@@H](OC(=O)c3ccc(-c4ccccc4)cc3)C[C@H]2O1 | 3 | · | 5 | 2 | -67
CCS(=O)(=O)c1ccc(N=Nc2ccc(O)c3ncccc23)c(OC)c1 | 8 | 63* | -9 | 0 | -13
O=C(Nc1ccc(NC(=O)c2ccccc2Cl)nc1)c1ccncc1 | 90* | -4 | 1 | -1 | -30
CC1=CC(C)(C)Nc2ccc(OC(=O)C(C)N3C(=O)c4ccccc4C3=O)cc21 (stereo unspecified) | 80* | 17 | -2 | 1 | 9
CC(C)(C)c1ccc(C(=O)NNC(=O)CCC(=O)Nc2ccccc2)cc1 | · | · | 1 | · | -29
O=[N+]([O-])c1ccc(N2CCN(C(=S)Nc3cccc(F)c3)CC2)cc1 | 32* | -1 | 4 | 28* | -6
O=C1C=CC(=O)C(C2=C3C(=O)N(CCc4ccccc4)CC(=O)N3CCC2)=C1 | -1 | 65* | -1 | -5 | 4
CCn1c(SCc2ccccc2Cl)nc2nc3c(cc2c1=O)CCCC3 | 5 | 70* | -4 | 2 | -34
Cc1nnc(-c2ccccc2)c(=O)n1/N=C/c1c(O)ccc2ccccc12 | 6 | 61* | -2 | 2 | 30
SMILES | BaF3 tox | APP 5UTR inh | IEC-6 cytotox | Ba/F3 V617F tox | KLF5 inh
CC(=O)Nc1ccc(S(=O)(=O)n2cnc3cc(C)c(C)cc32)cc1 | 29* | 6 | 1 | 5 | -16
O=C(CCSc1ccccc1)Nc1nnc(-c2cccs2)o1 | -3 | -6 | -1 | -4 | -12
CC(C)(C)NC(=O)C(c1ccncc1)N(Cc1cccs1)C(=O)Cn1nnc(-c2ccc(F)cc2)n1 (stereo unspecified) | 3 | 5 | 12 | -1 | -3
Oc1ccc(CNc2ccccc2F)c2cccnc12 | 2 | 48* | -4 | 3 | 8
Cc1ccc(N=Nc2ccc(O)c3ncccc23)cc1 | 11 | 78* | 1 | 2 | 5
C[N+]1(CC(=O)OCCCC2CCCCC2)CCCC1 | 3 | 7 | 2 | 0 | -29
C(=N\Nc1nc(Nc2ccccc2)nc(Nc2ccccc2)n1)/c1ccncc1 | 5 | 14 | 3 | 0 | -9
CC1(C)Oc2ccccc2OC1(O)c1ccc2ccccc2n1 (stereo unspecified) | 6 | 7 | 8 | 2 | 27
COc1ccccc1N1CCN(CCCCOc2c(OC)cccc2OC)CC1 | · | · | 0 | · | -19
Cc1ccc(NC(=O)/C(C#N)=C(\N)C(Cl)(Cl)Cl)nc1 | 5 | -34 | 2 | 2 | -54
CCn1c(SCC(=O)NCc2ccccc2)nc2nc3c(cc2c1=O)CCCC3 | 6 | -15 | 1 | 3 | -7
Cc1c(C(=O)C(=O)N2c3ccccc3CC2C)c2ccccc2n1C (stereo unspecified) | 8 | -7 | 9 | 3 | 4
COc1ccc(-n2nc([N+](=O)[O-])c(=NCCCN3CCCC3=O)n2O)cc1 | 2 | -9 | -5 | -3 | -6
CC1CC(C)CN(S(=O)(=O)c2ccc(C(=O)NCCCn3ccnc3)cc2)C1 (stereo unspecified) | 4 | 73* | 4 | 6 | 6
COC(=O)c1ccc(OS(=O)(=O)N(C)C)cc1 | 36* | -27 | 3 | -2 | -27
CN1CCN(S(=O)(=O)c2ccc(N3CCN(S(=O)(=O)/C=C/c4ccccc4)CC3)nc2)CC1 | 47* | 11 | -1 | 1 | 3
O=C(CN1CCN(c2ncccn2)CC1)N1CCCc2c1c(=O)oc1ccc(O)cc21 | -2 | 72* | -3 | -4 | -32
C=C1C(=O)C=C2CN(C(=O)c3ccccc3)[C@@](Cc3ccc(F)cc3)(C(=O)OC)[C@@H]12 | 92* | 96* | 27* | 97* | -6
Cc1ccc[n+](C(C)C(=O)c2ccc(-c3ccccc3)cc2)c1 (stereo unspecified) | 69* | -9 | -12 | 58* | -24
Nc1ccc(O)cc1C(=O)OCC(=O)c1ccc(C2CCCCC2)cc1 | 30* | 49* | 2 | 71* | -9
CCOC(=O)c1nn(-c2ccc(OCC)cc2)c2nc(-c3ccco3)c(C#N)c(=O)n12 | 9 | -6 | 1 | 3 | 3
O=C(CC1(O)C(=O)N(CCc2ccccc2)c2ccccc21)c1ccccn1 (stereo unspecified) | 6 | -19 | -3 | 1 | -10
Cc1cccc(Cc2nnc(CCC(=O)N(CC3CC3)CC3CCCO3)o2)c1 (stereo unspecified) | 4 | -50 | 0 | -1 | -73
Cc1nn(-c2ccccc2)c(N)c1N=Nc1ccccc1 | 7 | -156 | 1 | 2 | -153
Cc1csc2ncc(C(=O)N3c4ccccc4CC3C)c(=O)n12 (stereo unspecified) | 39* | -2 | 4 | -2 | -24
Cc1ccc(-n2c(=O)c(C#N)cc3c(=O)n4ccccc4nc32)cc1 | 3 | 2 | -4 | -2 | 3
CCOc1ccccc1C(=O)NCC(=O)N(C)Cc1cccnc1 | · | · | 5 | · | -9
CC(NC(=O)Nc1nnc(C(F)(F)F)s1)(C(F)(F)F)C(F)(F)F | 40* | 1 | 20 | 37* | 45
Cc1cc(C[n+]2ccccc2)c2nsnc2c1 | 59* | 10 | 2 | 59* | -33
